Measurements taken from the supplement of paper PMC6897291.

Tests used:
[1] = tested on: U-2932; experiment: growth inhibition by drug alone (1 - RLU/untreated control) (fraction); higher = stronger inhibition; settings: 177Lu-lilotomab satetraxetan 0 ug/ml
Outline: (§1)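 Growth inhibition was calculated from RealTime-Glo RLU against untreated no-drug wells. Values equal 1 − RLU/mean of 48 untreated no-drug wells per plate, read daily from day 3 after 1 h at 37°C. RIVA and U-2932 cells, with or without 18 h pretreatment by a radiolabelled anti-CD37 antibody conjugate (~600 MBq/mg; 0.5 µg/ml RIVA, 1 µg/ml U-2932), were washed and plated at 3,000 cells/well on compound-printed plates at 10/100 nM (RIVA) or 10/1,000 nM (U-2932).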

[2] = tested on: U-2932; experiment: growth inhibition by drug plus 177Lu-lilotomab satetraxetan (1 - RLU/untreated control) (fraction); higher = stronger inhibition; settings: 177Lu-lilotomab satetraxetan 1 ug/ml
Outline: as §1

[3] = tested on: RIVA; experiment: growth inhibition by drug alone (1 - RLU/untreated control) (fraction); higher = stronger inhibition; settings: 177Lu-lilotomab satetraxetan 0 ug/ml
Outline: as §1

[4] = tested on: RIVA; experiment: growth inhibition by drug plus 177Lu-lilotomab satetraxetan (1 - RLU/untreated control) (fraction); higher = stronger inhibition; settings: 177Lu-lilotomab satetraxetan 0.5 ug/ml
Outline: as §1

Which results are given for `N[C@@H](Cc1ccc(N(CCCl)CCCl)cc1)C(=O)O` [Melphalan]?
growth inhibition by drug alone ([1]; 10 nM, time (day): 3): 0.0288; growth inhibition by drug alone ([1]; 10 nM, time (day): 4): 0.0447; growth inhibition by drug alone ([1]; 10 nM, time (day): 5): -0.0175; growth inhibition by drug alone ([1]; 10 nM, time (day): 6): -0.0774; growth inhibition by drug alone ([1]; 1000 nM, time (day): 3): -0.0212; growth inhibition by drug alone ([1]; 1000 nM, time (day): 4): 0.00786; growth inhibition by drug alone ([1]; 1000 nM, time (day): 5): -0.0265; growth inhibition by drug alone ([1]; 1000 nM, time (day): 6): -0.169; growth inhibition by drug plus 177Lu-lilotomab satetraxetan ([2]; 10 nM, time (day): 3): 0.0197; growth inhibition by drug plus 177Lu-lilotomab satetraxetan ([2]; 10 nM, time (day): 4): 0.0283; growth inhibition by drug plus 177Lu-lilotomab satetraxetan ([2]; 10 nM, time (day): 5): 0.0541; growth inhibition by drug plus 177Lu-lilotomab satetraxetan ([2]; 10 nM, time (day): 6): 0.143; growth inhibition by drug plus 177Lu-lilotomab satetraxetan ([2]; 1000 nM, time (day): 3): 0.00364; growth inhibition by drug plus 177Lu-lilotomab satetraxetan ([2]; 1000 nM, time (day): 4): 0.0898; growth inhibition by drug plus 177Lu-lilotomab satetraxetan ([2]; 1000 nM, time (day): 5): 0.0598; growth inhibition by drug plus 177Lu-lilotomab satetraxetan ([2]; 1000 nM, time (day): 6): 0.0846

What does the source list for `Cn1cc(C2=C(c3cn(C4CCN(Cc5ccccn5)CC4)c4ccccc34)C(=O)NC2=O)c2ccccc21`?
growth inhibition by drug plus 177Lu-lilotomab satetraxetan ([2]; 10 nM, time (day): 3): -0.0756; growth inhibition by drug plus 177Lu-lilotomab satetraxetan ([2]; 10 nM, time (day): 4): -0.00933; growth inhibition by drug plus 177Lu-lilotomab satetraxetan ([2]; 10 nM, time (day): 5): 0.0275; growth inhibition by drug plus 177Lu-lilotomab satetraxetan ([2]; 10 nM, time (day): 6): 0.128; growth inhibition by drug plus 177Lu-lilotomab satetraxetan ([2]; 1000 nM, time (day): 3): -0.0807; growth inhibition by drug plus 177Lu-lilotomab satetraxetan ([2]; 1000 nM, time (day): 4): -0.0188; growth inhibition by drug plus 177Lu-lilotomab satetraxetan ([2]; 1000 nM, time (day): 5): 0.0211; growth inhibition by drug plus 177Lu-lilotomab satetraxetan ([2]; 1000 nM, time (day): 6): 0.21

`O=C(Oc1ccc([N+](=O)[O-])cc1)N1CCC(C(O)(c2ccc3c(c2)OCO3)c2ccc3c(c2)OCO3)CC1` was tested. Which “growth inhibition by drug plus 177Lu-lilotomab satetraxetan” value ([2]; 10 nM, time (day): 3) did it give?
Its value is -0.0245.

What about the “growth inhibition by drug plus 177Lu-lilotomab satetraxetan” value ([2]; 10 nM, time (day): 4) of the same compound?
The value was 0.00325.

What about the “growth inhibition by drug plus 177Lu-lilotomab satetraxetan” value ([2]; 10 nM, time (day): 5) of the same compound?
Its value is 0.0178.

What about the “growth inhibition by drug plus 177Lu-lilotomab satetraxetan” value ([2]; 10 nM, time (day): 6) of the same compound?
The value was 0.11.

And the “growth inhibition by drug plus 177Lu-lilotomab satetraxetan” value ([2]; 1000 nM, time (day): 3)?
The value was -0.0484.

What about the “growth inhibition by drug plus 177Lu-lilotomab satetraxetan” value ([2]; 1000 nM, time (day): 4) of the same compound?
Its value is 0.0258.

What about the “growth inhibition by drug plus 177Lu-lilotomab satetraxetan” value ([2]; 1000 nM, time (day): 5) of the same compound?
The value was 0.0163.

And the “growth inhibition by drug plus 177Lu-lilotomab satetraxetan” value ([2]; 1000 nM, time (day): 6)?
Its value is 0.077.

How did the “growth inhibition by drug plus 177Lu-lilotomab satetraxetan” value ([2]; 10 nM, time (day): 3) turn out when `CC(=O)Nc1ccc(OC[C@](C)(O)C(=O)Nc2ccc([N+](=O)[O-])c(C(F)(F)F)c2)cc1` [Andarine (GTX-007)] was run?
Its value is 0.0713.

What about the “growth inhibition by drug plus 177Lu-lilotomab satetraxetan” value ([2]; 10 nM, time (day): 4) of the same compound?
The value was 0.12.

What about the “growth inhibition by drug plus 177Lu-lilotomab satetraxetan” value ([2]; 10 nM, time (day): 5) of the same compound?
Its value is 0.151.

What about the “growth inhibition by drug plus 177Lu-lilotomab satetraxetan” value ([2]; 10 nM, time (day): 6) of the same compound?
The value was 0.162.

What about the “growth inhibition by drug plus 177Lu-lilotomab satetraxetan” value ([2]; 1000 nM, time (day): 3) of the same compound?
Its value is -0.0087.

And the “growth inhibition by drug plus 177Lu-lilotomab satetraxetan” value ([2]; 1000 nM, time (day): 4)?
Its value is 0.0374.

And the “growth inhibition by drug plus 177Lu-lilotomab satetraxetan” value ([2]; 1000 nM, time (day): 5)?
The value was 0.0839.

And the “growth inhibition by drug plus 177Lu-lilotomab satetraxetan” value ([2]; 1000 nM, time (day): 6)?
The value was 0.127.

Which results are given for `C[C@]12CCC(=O)C(O)=C1CC[C@@H]1[C@@H]2CC[C@]2(C)C(=O)CC[C@@H]12` [Formestane]?
growth inhibition by drug plus 177Lu-lilotomab satetraxetan ([2]; 10 nM, time (day): 3): -0.06; growth inhibition by drug plus 177Lu-lilotomab satetraxetan ([2]; 10 nM, time (day): 4): -0.00612; growth inhibition by drug plus 177Lu-lilotomab satetraxetan ([2]; 10 nM, time (day): 5): 0.0406; growth inhibition by drug plus 177Lu-lilotomab satetraxetan ([2]; 10 nM, time (day): 6): 0.141; growth inhibition by drug plus 177Lu-lilotomab satetraxetan ([2]; 1000 nM, time (day): 3): -0.0681; growth inhibition by drug plus 177Lu-lilotomab satetraxetan ([2]; 1000 nM, time (day): 4): -0.018; growth inhibition by drug plus 177Lu-lilotomab satetraxetan ([2]; 1000 nM, time (day): 5): 0.0247; growth inhibition by drug plus 177Lu-lilotomab satetraxetan ([2]; 1000 nM, time (day): 6): 0.18

For `C=C1C[C@@H]2[C@H](CC[C@]3(C)C(=O)CC[C@@H]23)[C@@]2(C)C=CC(=O)C=C12` [Exemestane], which “growth inhibition by drug alone” value ([3]; 10 nM, time (day): 3) is on record?
Its value is 0.0187.

And the “growth inhibition by drug alone” value ([3]; 10 nM, time (day): 4)?
Its value is 0.00346.

What about the “growth inhibition by drug alone” value ([3]; 10 nM, time (day): 5) of the same compound?
Its value is -0.0171.

What about the “growth inhibition by drug alone” value ([3]; 10 nM, time (day): 6) of the same compound?
Its value is -0.272.

And the “growth inhibition by drug alone” value ([3]; 100 nM, time (day): 3)?
Its value is -0.247.

What about the “growth inhibition by drug alone” value ([3]; 100 nM, time (day): 4) of the same compound?
Its value is -0.223.

What about the “growth inhibition by drug alone” value ([3]; 100 nM, time (day): 5) of the same compound?
The value was -0.21.

And the “growth inhibition by drug alone” value ([3]; 100 nM, time (day): 6)?
Its value is -0.228.

And the “growth inhibition by drug plus 177Lu-lilotomab satetraxetan” value ([2]; 10 nM, time (day): 3)?
The value was 0.052.

And the “growth inhibition by drug plus 177Lu-lilotomab satetraxetan” value ([2]; 10 nM, time (day): 4)?
The value was 0.106.

And the “growth inhibition by drug plus 177Lu-lilotomab satetraxetan” value ([2]; 10 nM, time (day): 5)?
The value was 0.138.

What about the “growth inhibition by drug plus 177Lu-lilotomab satetraxetan” value ([2]; 10 nM, time (day): 6) of the same compound?
The value was 0.169.

What about the “growth inhibition by drug plus 177Lu-lilotomab satetraxetan” value ([2]; 1000 nM, time (day): 3) of the same compound?
Its value is -0.0113.

What about the “growth inhibition by drug plus 177Lu-lilotomab satetraxetan” value ([2]; 1000 nM, time (day): 4) of the same compound?
Its value is 0.0549.

And the “growth inhibition by drug plus 177Lu-lilotomab satetraxetan” value ([2]; 1000 nM, time (day): 5)?
Its value is 0.0989.

And the “growth inhibition by drug plus 177Lu-lilotomab satetraxetan” value ([2]; 1000 nM, time (day): 6)?
Its value is 0.179.

Which “growth inhibition by drug alone” value ([1]; 10 nM, time (day): 3) does the source give for `Cc1ccccc1-n1c(Cn2cnc3c(N)ncnc32)nc2cccc(C)c2c1=O` here?
The value was 0.0494.

What about the “growth inhibition by drug alone” value ([1]; 10 nM, time (day): 4) of the same compound?
Its value is 0.000763.

What about the “growth inhibition by drug alone” value ([1]; 10 nM, time (day): 5) of the same compound?
Its value is 0.0122.

And the “growth inhibition by drug alone” value ([1]; 10 nM, time (day): 6)?
The value was 0.0686.

What about the “growth inhibition by drug alone” value ([1]; 1000 nM, time (day): 3) of the same compound?
Its value is 0.047.

What about the “growth inhibition by drug alone” value ([1]; 1000 nM, time (day): 4) of the same compound?
Its value is 0.0488.

What about the “growth inhibition by drug alone” value ([1]; 1000 nM, time (day): 5) of the same compound?
The value was 0.0186.

What about the “growth inhibition by drug alone” value ([1]; 1000 nM, time (day): 6) of the same compound?
The value was 0.102.

And the “growth inhibition by drug plus 177Lu-lilotomab satetraxetan” value ([2]; 10 nM, time (day): 3)?
The value was -0.00529.

What about the “growth inhibition by drug plus 177Lu-lilotomab satetraxetan” value ([2]; 10 nM, time (day): 4) of the same compound?
The value was 0.0455.

What about the “growth inhibition by drug plus 177Lu-lilotomab satetraxetan” value ([2]; 10 nM, time (day): 5) of the same compound?
Its value is 0.107.

What about the “growth inhibition by drug plus 177Lu-lilotomab satetraxetan” value ([2]; 10 nM, time (day): 6) of the same compound?
The value was 0.209.

And the “growth inhibition by drug plus 177Lu-lilotomab satetraxetan” value ([2]; 1000 nM, time (day): 3)?
Its value is 0.0591.

And the “growth inhibition by drug plus 177Lu-lilotomab satetraxetan” value ([2]; 1000 nM, time (day): 4)?
The value was 0.0697.

What about the “growth inhibition by drug plus 177Lu-lilotomab satetraxetan” value ([2]; 1000 nM, time (day): 5) of the same compound?
The value was 0.0914.

What about the “growth inhibition by drug plus 177Lu-lilotomab satetraxetan” value ([2]; 1000 nM, time (day): 6) of the same compound?
The value was 0.26.

Which results are given for `O=C(O)c1nn(Cc2ccc(Cl)cc2Cl)c2ccccc12` [Lonidamine]?
growth inhibition by drug plus 177Lu-lilotomab satetraxetan ([2]; 10 nM, time (day): 3): 0.0325; growth inhibition by drug plus 177Lu-lilotomab satetraxetan ([2]; 10 nM, time (day): 4): 0.0863; growth inhibition by drug plus 177Lu-lilotomab satetraxetan ([2]; 10 nM, time (day): 5): 0.132; growth inhibition by drug plus 177Lu-lilotomab satetraxetan ([2]; 10 nM, time (day): 6): 0.173; growth inhibition by drug plus 177Lu-lilotomab satetraxetan ([2]; 1000 nM, time (day): 3): 0.0882; growth inhibition by drug plus 177Lu-lilotomab satetraxetan ([2]; 1000 nM, time (day): 4): 0.147; growth inhibition by drug plus 177Lu-lilotomab satetraxetan ([2]; 1000 nM, time (day): 5): 0.167; growth inhibition by drug plus 177Lu-lilotomab satetraxetan ([2]; 1000 nM, time (day): 6): 0.244; growth inhibition by drug plus 177Lu-lilotomab satetraxetan ([4]; 10 nM, time (day): 3): 0.616; growth inhibition by drug plus 177Lu-lilotomab satetraxetan ([4]; 10 nM, time (day): 4): 0.624; growth inhibition by drug plus 177Lu-lilotomab satetraxetan ([4]; 10 nM, time (day): 5): 0.644; growth inhibition by drug plus 177Lu-lilotomab satetraxetan ([4]; 10 nM, time (day): 6): 0.656; growth inhibition by drug plus 177Lu-lilotomab satetraxetan ([4]; 100 nM, time (day): 3): 0.309; growth inhibition by drug plus 177Lu-lilotomab satetraxetan ([4]; 100 nM, time (day): 4): 0.446; growth inhibition by drug plus 177Lu-lilotomab satetraxetan ([4]; 100 nM, time (day): 5): 0.459; growth inhibition by drug plus 177Lu-lilotomab satetraxetan ([4]; 100 nM, time (day): 6): 0.45
